HTT cytoprotect = protects HTT-Q103 PC12 cells, measured by ATP. PC12 HTT-Q103 induced, cytoprotection, ATP luminescence, 40 h. Potency, µM (titrated, usually from 56.4 µM), most hits filed as activators. 0.14% of 230,000 active. AID 1471; note: nearly all actives have a fitted effect of over 45% in size
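Stable PC12 Q103-GFP cells in serum-supplemented, phenol red-free DMEM; induction by tebufenozide at 100 nM final; compound dose series; cell viability quantified luminescently from ATP.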
ALDH1A1 block = blocks purified human ALDH1A1 activity; P00352; Purified ALDH1A1, NADH fluorescence, propionaldehyde substrate; Potency, µM (highest dose often 75.3 µM), hits mostly inhibitors; 7.3% of 220,000 active; AID 1030; active = well fitted inhibition curve with a large enough effect, not every such curve was filed as active; inconclusive = small, poorly fitted or top-dose-only effect, or another doubt; inactive = no such curve, though single readings can be large or run the other way
GoLoco inh red = blocks human Gai1 binding to RGS12 GoLoco peptide, red readout; Gai1:RGS12 GoLoco peptide FP, rhodamine, 10 min; AID 880; Potency, µM (titrated, usually from 61.6 µM), hits mostly inhibitors; 0.44% of 230,000 active; active = well fitted inhibition curve with a large enough effect, not every such curve was filed as active; inactive = no such curve, though single readings can be large or run the other way; note: nearly all actives have a fitted effect of over 30% in size
HPGD inh = inhibitors of human 15-hydroxyprostaglandin dehydrogenase (HPGD); P15428; purified HPGD, NADH fluorescence kinetic, PGE2 substrate; Potency, µM, hits mostly inhibitors; 4.3% of 150,000 active; AID 894; active = well fitted inhibition curve with a large enough effect, not every such curve was filed as active; inconclusive = small, poorly fitted or top-dose-only effect, or another doubt; inactive = no such curve, though single readings can be large or run the other way
Target sequence (P15428 whole entry, looked up): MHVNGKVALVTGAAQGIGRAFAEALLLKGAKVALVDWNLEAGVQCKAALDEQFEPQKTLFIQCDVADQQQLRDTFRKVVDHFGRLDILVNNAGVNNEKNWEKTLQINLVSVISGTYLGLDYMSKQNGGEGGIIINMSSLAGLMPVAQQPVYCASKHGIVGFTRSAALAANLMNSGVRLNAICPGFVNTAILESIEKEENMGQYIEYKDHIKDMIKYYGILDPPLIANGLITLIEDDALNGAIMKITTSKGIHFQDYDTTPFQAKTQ
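NADH formation kinetics: reaction with 30 uM PGE2 and 1 mM NAD+ (final), 20 nM enzyme, Tris-HCl pH 8 with Tween 20, after 15 min compound preincubation at room temperature. Fluorescence change, last versus first of five reads.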
PNC assembly inh = perinucleolar compartment assembly inhibition | AID 2417 | activity change (PNC), negative = inhibition, % at 10 µM | PC3M PTB-GFP, PNC prevalence imaging, 16 h; hits give low values | 3.1% of 140,000 active;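 active = readout at or below -70, meaning at least 70% loss of cells showing the perinucleolar compartment, a nuclear body marking cancer cells; inconclusive = readout between -30 and a set limit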
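PC3M cells stably expressing PTB-GFP, 750–1000 cells/well, treated 16 h at 37 °C with compound (23 nl of library stock), in duplicate. After paraformaldehyde fixation and Hoechst stain, imaged at 20x; PNC prevalence scored by image analysis.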
HttQ103 aggreg = mutant huntingtin aggregation inhibition | PC12 HttQ103-GFP aggregates, Acumen cytometry, 40 h | 1.1% of 220,000 active | Potency, µM (doses to about 46.1 µM), hits mostly inhibitors; note: nearly all actives have a fitted effect of over 60% in size
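Ecdysone-promoter PC12 model expressing HTT exon 1 Q103 fused to GFP, induced by tebufenozide at 100 nM final. Compounds titrated; aggregates sized 1–25 µm scored on a 488 nm laser cytometer.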
A number is an active result; n = inactive; u = inconclusive; x = no result shown; [ ] = remark or other dose. Compounds with a hit are over-represented: about 11% of the library has one in this group of screens. Unless noted, calls come from the whole dose curve; as a rule, active = well fitted curve in the direction sought with a large enough effect; inconclusive = small, poorly fitted or top-dose-only effect, or another doubt; inactive = no such curve, though single readings can be large; an effect the other way counts as inactive or inconclusive.

SMILES | HTT cytoprotect | ALDH1A1 block | GoLoco inh red | HPGD inh | PNC assembly inh | HttQ103 aggreg
CN(C)c1ccc(NC(=O)CSc2nc3ccccc3c(=O)n2C2CCCCC2)cc1 | n | 7.1µM | n | n | n | n
Cc1ccc(N(C(=O)CCC(=O)Nc2cc(C)on2)C(C(=O)NC2CCCC2)c2ccccc2)cc1 (centres undefined) | n[10 µM] | n | n | x | x | n[9.22 µM]
CCCCn1c(CCn2nc(C)c(Br)c2C)n[nH]c1=S | n | n | n | 22.4µM | n | n
CC1=NN(c2ccccc2)C(=O)/C1=C\c1ccc(Oc2ccc([N+](=O)[O-])cc2[N+](=O)[O-])cc1 | n[10 µM] | 8.91µM | n | 8.91µM | u | n
S=C(NCc1ccccc1)NC1CCCCC1 | n[10 µM] | n | n | x | x | n[9.22 µM]
CSc1c(CC(=O)Nc2ccccc2C(F)(F)F)n(Cc2ccccc2)c2ccccc12 | n[10 µM] | n | n | n | -106 | n
Cc1ccc(OCc2csc(N)n2)cc1 | n | n | n | x | x | n
FC(F)(F)c1ccc2c(c1)n(Cc1ccccc1)c1[n+]2CCCCC1 | n | n | n | x | x | n
COc1ccc(-c2csc(Nc3ccc(C)cn3)n2)cc1 | n[10 µM] | 24µM | n | x | x | n[9.22 µM]
CCOC(=O)C1(C)/C(=N/Nc2cccc(Cl)c2)C(=O)C(=O)N1c1ccccc1 (centres undefined) | n | u | n | 31.6µM | n | n
COc1ccc(-c2nc3cnc(N(C)C)nc3n(C)c2=O)cc1 | n | u | n | x | x | x
Cn1c(=O)c2c(ncn2CN2CCN(Cn3cnc4c3c(=O)n(C)c(=O)n4C)CC2)n(C)c1=O | n[10 µM] | n[13.5 µM] | n[14.2 µM] | n | x | x
Nc1nonc1C(=O)N/N=C/c1cc(Br)ccc1O | n | n | n | x | x | u
Cc1cc(C)c2cc3c(N)c(C(=O)N4CCc5ccccc5C4)sc3nc2c1 | n[10 µM] | n | n | 7.08µM | u | n
C[N+](C)(C)CCCCCCC(=O)/C=N/O | n[10 µM] | n | 1.8µM | n | n | n
CCC(=O)c1ccccc1OCCCN1C(=O)NC(C)(C)C1=O | n | 10µM | n | n | n | n
O=C1CC(Sc2nnc(-c3ccccc3)o2)C(=O)N1c1ccccc1 (centres undefined) | n | 1.8µM | n | 22µM | n | u
COC(=O)[C@@]1(Cc2ccccc2)[C@H]2c3cc(C(=O)N4CCCC4)n(CC4CC4)c3C[C@H]2CN1C(=O)c1ccccc1 | n | n | n | n | x | x
COc1ccc(COC(=O)N/N=C2/C[C@@H](O)[C@@H](O)[C@@H]3[C@@H]4C(=O)N(c5cccc(Oc6ccccc6)c5)C(=O)[C@H]4CC[C@@H]23)cc1 | n[10 µM] | n[13.5 µM] | x | x | x | x
COc1cc(/C=N/N2C(=O)CSC2=S)ccc1O | n | 28.2µM | n | n | n | n
COc1ccc(C(=O)Nc2nc3c(s2)Cc2cc(OC)ccc2-3)cc1 | n | 22.4µM | n | n | n | n
COC(=O)C1CCN(c2nc3ccccc3nc2C(C#N)C(=O)OCC(C)C)CC1 (centres undefined) | n[0.074 µM] | u | n | n | -83 | n
Cc1ccccc1C(=O)NC(=S)Nc1ccc(Oc2ccc(Cl)cc2)cc1 | n | u | n | n | n | n
C/C(CCC(=O)O)=N/Nc1ccc([N+](=O)[O-])cc1[N+](=O)[O-] | n[10 µM] | n | n | n | -86.9 | n
CCCCCCCCCCCCOCCCN | n | x | x | x | x | n
SMILES | HTT cytoprotect | ALDH1A1 block | GoLoco inh red | HPGD inh | PNC assembly inh | HttQ103 aggreg
O=C(c1cc([N+](=O)[O-])cc([N+](=O)[O-])c1)N1CCN(Cc2ccc3c(c2)OCO3)CC1 | n | u | n | x | x | n
CCOC(=O)CSc1nc(-c2ccc(OC)cc2)ns1 | n[10 µM] | 25.1µM | n | 35.5µM | u | n
COc1ccc(C(=O)N(O)c2ccccc2)cc1 | n | n | n | u | x | x
N=C1S/C(=C\c2ccc(-c3cccc(Cl)c3)o2)C(=O)N1c1nccs1 | n[10 µM] | n | n | u | n | n
COc1ccc(-c2cc(N)n(S(=O)(=O)c3c(F)c(F)c(F)c(F)c3F)n2)cc1OC | n | 31.6µM | n | n | n | u
CCOC(=O)Cn1c(=O)oc2cc(S(=O)(=O)Nc3ccc(N(CC)CC)cc3C)ccc21 | n | u | n | 28µM | n | u
C=C(C)CNC(=S)N=Nc1c(O)[nH]c2ccc([N+](=O)[O-])cc12 | n | n | n | x | x | u
CCc1ccc(-n2c(CSc3nnnn3-c3ccccc3)nc3ccccc3c2=O)cc1 | n | 1.4µM | n | n | n | n
